# About 410 targets per protein were measured; listed, in parts, are those with the strongest signals and a random draw of the rest.
# B1: GNA (Galanthus nivalis), P30617 (protein)
# chain: MAKASLLILAAIFLGVITPSCLSDNILYSGETLSTGEFLNYGSFVFIMQEDCNLVLYDVDKPIWATNTGGLSRSCFLSMQTDGNLVVYNPSNKPIWASNTGGQNGNYVCILQKDRNVVIYGTDRWATGTHTGLVGIPASPPSEKYPTAGKIKLVTAK
# Legend:
# Assay in all cases: glycan array binding signal (z-score within array); higher = stronger binding
# Conditions in all cases: glycan notation: IUPAC condensed, linker removed
# [1] = target: Fuc(a1-2)Gal(b1-4)Glc6S
# Method in brief: (§1)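 The Consortium for Functional Glycomics database supplied 3228 glycan arrays, of which those lacking an available protein sequence were dropped. The binding signal, a within-array Z-score, was averaged across arrays of the same protein sequence and across linkers. Negative scores can be read as non-binding.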
# [2] = target: Fuc(a1-2)[Gal(a1-3)]Gal(b1-4)GlcNAc
# Method in brief: as §1
# [3] = target: Fuc(a1-2)[Gal(a1-3)]Gal(b1-4)GlcNAc(b1-3)[Fuc(a1-2)[Gal(a1-3)]Gal(b1-4)GlcNAc(b1-6)]GalNAc
# Method in brief: as §1
# [4] = target: Fuc(a1-2)[Gal(a1-3)]Gal(b1-4)[Fuc(a1-3)]GlcNAc(b1-3)GalNAc
# Method in brief: as §1
# [5] = target: Fuc(a1-3)[Gal(b1-4)]GlcNAc(b1-4)Gal(b1-4)[Fuc(a1-3)]GlcNAc
# Method in brief: as §1
# [6] = target: Gal(a1-3)Gal(b1-4)GlcNAc(b1-2)Man(a1-3)[Gal(a1-3)Gal(b1-4)GlcNAc(b1-2)Man(a1-6)]Man(b1-4)GlcNAc(b1-4)GlcNAc
# Method in brief: as §1
# [7] = target: Gal(a1-3)Gal(b1-4)GlcNAc(b1-6)GalNAc
# Method in brief: as §1
# [8] = target: Gal(a1-3)Gal(b1-4)[Fuc(a1-3)]GlcNAc(b1-2)Man(a1-3)[Gal(a1-3)Gal(b1-4)[Fuc(a1-3)]GlcNAc(b1-2)Man(a1-6)]Man(b1-4)GlcNAc(b1-4)GlcNAc
# Method in brief: as §1
# [9] = target: Gal(b1-3)[Neu5Ac(a2-6)]GlcNAc(b1-4)Gal(b1-4)Glc
# Method in brief: as §1
# [10] = target: Gal(b1-4)GalNAc(a1-3)[Fuc(a1-2)]Gal(b1-4)GlcNAc
# Method in brief: as §1
# [11] = target: Gal(b1-4)GlcNAc
# Method in brief: as §1
# [12] = target: Gal(b1-4)GlcNAc(b1-2)Man
# Method in brief: as §1
# [13] = target: Gal(b1-4)GlcNAc(b1-2)Man(a1-6)[Man(a1-3)]Man(b1-4)GlcNAc(b1-4)GlcNAc
# Method in brief: as §1
# [14] = target: Gal(b1-4)GlcNAc(b1-2)[Gal(b1-4)GlcNAc(b1-4)]Man(a1-3)[Gal(b1-4)GlcNAc(b1-2)[Gal(b1-4)GlcNAc(b1-6)]Man(a1-6)]Man(b1-4)GlcNAc(b1-4)GlcNAc
# Method in brief: as §1
# [15] = target: Gal(b1-4)GlcNAc(b1-3)Gal(b1-4)Glc
# Method in brief: as §1
# [16] = target: Gal(b1-4)GlcNAc(b1-3)Gal(b1-4)GlcNAc(b1-2)[Gal(b1-4)GlcNAc(b1-3)Gal(b1-4)GlcNAc(b1-6)]Man(a1-6)[Gal(b1-4)GlcNAc(b1-3)Gal(b1-4)GlcNAc(b1-2)Man(a1-3)]Man(b1-4)GlcNAc(b1-4)GlcNAc
# Method in brief: as §1
# [17] = target: Gal(b1-4)GlcNAc(b1-3)Gal(b1-4)GlcNAc(b1-3)Gal(b1-4)GlcNAc
# Method in brief: as §1
# [18] = target: Gal(b1-4)GlcNAc(b1-3)Gal(b1-4)GlcNAc(b1-3)Gal(b1-4)GlcNAc(b1-2)[Gal(b1-4)GlcNAc(b1-3)Gal(b1-4)GlcNAc(b1-3)Gal(b1-4)GlcNAc(b1-6)]Man(a1-6)[Gal(b1-4)GlcNAc(b1-3)Gal(b1-4)GlcNAc(b1-3)Gal(b1-4)GlcNAc(b1-2)Man(a1-3)]Man(b1-4)GlcNAc(b1-4)[Fuc(a1-6)]GlcNAc
# Method in brief: as §1
# [19] = target: Gal(b1-4)GlcNAc(b1-3)Gal(b1-4)GlcNAc(b1-3)Gal(b1-4)GlcNAc(b1-3)Gal(b1-4)GlcNAc(b1-3)Gal(b1-4)GlcNAc(b1-2)[Gal(b1-4)GlcNAc(b1-3)Gal(b1-4)GlcNAc(b1-3)Gal(b1-4)GlcNAc(b1-3)Gal(b1-4)GlcNAc(b1-3)Gal(b1-4)GlcNAc(b1-6)]Man(a1-6)[Gal(b1-4)GlcNAc(b1-3)Gal(b1-4)GlcNAc(b1-3)Gal(b1-4)GlcNAc(b1-3)Gal(b1-4)GlcNAc(b1-3)Gal(b1-4)GlcNAc(b1-2)Man(a1-3)]Man(b1-4)GlcNAc(b1-4)[Fuc(a1-6)]GlcNAc
# Method in brief: as §1
# [20] = target: Gal(b1-4)GlcNAc(b1-3)[Gal(b1-4)GlcNAc(b1-6)]Gal(b1-4)GlcNAc
# Method in brief: as §1
# [21] = target: Gal3S(b1-4)GlcNAc6S
# Method in brief: as §1
# [22] = target: Gal3S4S(b1-4)GlcNAc
# Method in brief: as §1
# [23] = target: Gal3S6S(b1-4)GlcNAc
# Method in brief: as §1
# [24] = target: GalNAc(b1-3)Gal(a1-6)Gal(b1-4)Glc
# Method in brief: as §1
# [25] = target: GalNAc(b1-3)GalNAc
# Method in brief: as §1
# [26] = target: GlcNAc(b1-3)Gal(b1-4)GlcNAc(b1-3)[GlcNAc(b1-3)Gal(b1-4)GlcNAc(b1-3)]GalNAc
# Method in brief: as §1
# [27] = target: Man(a1-2)Man(a1-3)[Man(a1-2)Man(a1-6)]Man(a1-6)[Man(a1-3)[Man(a1-6)]Man(a1-6)]Man(b1-4)GlcNAc(b1-4)GlcNAc
# Method in brief: as §1
# [28] = target: Man(a1-2)Man(a1-3)[Man(a1-6)]Man(a1-6)[Man(a1-2)Man(a1-3)]Man(b1-4)GlcNAc(b1-4)GlcNAc
# Method in brief: as §1
# [29] = target: Man(a1-2)Man(a1-6)[Man(a1-3)]Man(a1-6)[Man(a1-2)Man(a1-2)Man(a1-3)]Man(b1-4)GlcNAc(b1-4)GlcNAc
# Method in brief: as §1
# [30] = target: Man(a1-3)[Man(a1-6)]Man
# Method in brief: as §1
# [31] = target: Man(a1-3)[Man(a1-6)]Man(a1-6)[Man(a1-2)Man(a1-3)]Man(b1-4)GlcNAc(b1-4)GlcNAc
# Method in brief: as §1
# [32] = target: Man(a1-3)[Man(a1-6)]Man(a1-6)[Man(a1-3)]Man
# Method in brief: as §1
# [33] = target: Man(a1-3)[Man(a1-6)]Man(a1-6)[Man(a1-3)]Man(b1-4)GlcNAc(b1-4)GlcNAc
# Method in brief: as §1
# [34] = target: Man(a1-3)[Man(a1-6)]Man(b1-4)GlcNAc(b1-4)GlcNAc
# Method in brief: as §1
# [35] = target: Man(a1-3)[Man(a1-6)]Man(b1-4)GlcNAc(b1-4)[Fuc(a1-6)]GlcNAc
# Method in brief: as §1
# [36] = target: Neu5Ac(a2-3)Gal(b1-3)GalNAc(b1-4)[Neu5Ac(a2-8)Neu5Ac(a2-3)]Gal(b1-4)Glc
# Method in brief: as §1
# [37] = target: Neu5Ac(a2-3)Gal(b1-4)GlcNAc(b1-3)Gal(b1-4)GlcNAc(b1-2)Man(a1-3)[Neu5Ac(a2-3)Gal(b1-4)GlcNAc(b1-3)Gal(b1-4)GlcNAc(b1-2)Man(a1-6)]Man(b1-4)GlcNAc(b1-4)GlcNAc
# Method in brief: as §1
# [38] = target: Neu5Ac(a2-3)Gal(b1-4)GlcNAc(b1-3)Gal(b1-4)GlcNAc(b1-3)GalNAc
# Method in brief: as §1
# [39] = target: Neu5Ac(a2-3)[GalNAc(b1-4)]Gal(b1-4)GlcNAc(b1-3)GalNAc
# Method in brief: as §1
# [40] = target: Neu5Ac(a2-6)Gal(b1-4)GlcNAc(b1-2)Man(a1-3)Man(b1-4)GlcNAc(b1-4)GlcNAc
# Method in brief: as §1
# [41] = target: Neu5Ac(a2-6)Gal(b1-4)GlcNAc(b1-2)Man(a1-3)[GlcNAc(b1-4)][Neu5Ac(a2-6)Gal(b1-4)GlcNAc(b1-2)Man(a1-6)]Man(b1-4)GlcNAc(b1-4)GlcNAc
# Method in brief: as §1
# [42] = target: Neu5Ac(a2-6)Gal(b1-4)GlcNAc(b1-3)Gal(b1-4)GlcNAc(b1-3)Gal(b1-4)GlcNAc(b1-2)Man(a1-3)[Neu5Ac(a2-6)Gal(b1-4)GlcNAc(b1-3)Gal(b1-4)GlcNAc(b1-3)Gal(b1-4)GlcNAc(b1-2)Man(a1-6)]GalNAc
# Method in brief: as §1
# [43] = target: Neu5Ac(a2-6)GalNAc(b1-4)GlcNAc6S
# Method in brief: as §1
# [44] = target: Neu5Ac(a2-8)Neu5Ac(a2-3)Gal(b1-3)GalNAc(b1-4)[Neu5Ac(a2-3)]Gal(b1-4)Glc
# Method in brief: as §1
# [45] = target: Neu5Ac(a2-8)Neu5Ac(a2-3)Gal(b1-4)GlcNAc
# Method in brief: as §1
# [46] = target: Neu5Ac(a2-8)Neu5Ac(a2-8)Neu5Ac
# Method in brief: as §1
# [47] = target: Neu5Ac(b1-6)GalNAc
# Method in brief: as §1
# [48] = target: Neu5Gc(a2-3)Gal(b1-3)[Fuc(a1-4)]GlcNAc
# Method in brief: as §1
# [49] = target: Neu5Gc(a2-6)Gal(b1-4)GlcNAc
# Method in brief: as §1
binder,measurement,setting,value
B1,glycan array binding signal (z-score),[1],-0.048
same,glycan array binding signal (z-score),[2],-0.241
same,glycan array binding signal (z-score),[3],-0.171
same,glycan array binding signal (z-score),[4],-0.127
same,glycan array binding signal (z-score),[5],-0.127
same,glycan array binding signal (z-score),[6],2.17
same,glycan array binding signal (z-score),[7],-0.182
same,glycan array binding signal (z-score),[8],-0.106
same,glycan array binding signal (z-score),[9],-0.195
same,glycan array binding signal (z-score),[10],-0.192
same,glycan array binding signal (z-score),[11],-0.172
same,glycan array binding signal (z-score),[12],-0.167
same,glycan array binding signal (z-score),[13],3.11
same,glycan array binding signal (z-score),[14],0.166
same,glycan array binding signal (z-score),[15],-0.076
same,glycan array binding signal (z-score),[16],-0.093
same,glycan array binding signal (z-score),[17],-0.163
same,glycan array binding signal (z-score),[18],-0.116
same,glycan array binding signal (z-score),[19],-0.018
same,glycan array binding signal (z-score),[20],-0.21
same,glycan array binding signal (z-score),[21],0.332
same,glycan array binding signal (z-score),[22],-0.065
same,glycan array binding signal (z-score),[23],-0.101
same,glycan array binding signal (z-score),[24],-0.142
same,glycan array binding signal (z-score),[25],-0.175
same,glycan array binding signal (z-score),[26],-0.172
same,glycan array binding signal (z-score),[27],6.07
same,glycan array binding signal (z-score),[28],2.23
same,glycan array binding signal (z-score),[29],3.2
same,glycan array binding signal (z-score),[30],4.73
same,glycan array binding signal (z-score),[31],5.86
same,glycan array binding signal (z-score),[32],3.04
same,glycan array binding signal (z-score),[33],5.35
same,glycan array binding signal (z-score),[34],9.48
same,glycan array binding signal (z-score),[35],6.97
same,glycan array binding signal (z-score),[36],-0.155
same,glycan array binding signal (z-score),[37],0.02
same,glycan array binding signal (z-score),[38],-0.172
same,glycan array binding signal (z-score),[39],-0.073
same,glycan array binding signal (z-score),[40],-0.17
same,glycan array binding signal (z-score),[41],-0.182
same,glycan array binding signal (z-score),[42],-0.029
same,glycan array binding signal (z-score),[43],-0.173
same,glycan array binding signal (z-score),[44],-0.169
same,glycan array binding signal (z-score),[45],-0.178
same,glycan array binding signal (z-score),[46],-0.155
same,glycan array binding signal (z-score),[47],-0.21
same,glycan array binding signal (z-score),[48],-0.154
same,glycan array binding signal (z-score),[49],-0.116
